These results are taken from PubChem BioAssay (NCATS).

Records with an inconclusive call do not appear. The source made the active and inactive calls. Unless noted, how the calls were made is not given here.

Experiment [1] can be described thus: qHTS profiling of the MIPE4 collection as inhibitors of Plasmodium falciparum (3D7) proliferation (AID 743344).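 Further: scaled between DMSO vehicle wells and 0.29 µM artemisinin as full inhibition.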 The following applies: P. falciparum 3D7 in erythrocytes, SYBR Green DNA fluorescence, 72 h; at 28.5 µM unless noted. The essentials: (§1)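 Parasite DNA was quantified by SYBR Green I fluorescence (ex 485, em 535 nm) after overnight lysis in saponin/Triton buffer at room temperature. Cultures at 0.3% parasitemia and 2.5% hematocrit were first exposed to compound for 72 h at 37 C; signals were normalised to artemisinin (0.29 uM) and vehicle wells.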

Experiment [2] is described as follows: qHTS profiling of the MIPE4 collection as inhibitors of Plasmodium falciparum (DD2) proliferation (AID 743345). The following applies: P. falciparum Dd2 in erythrocytes, SYBR Green DNA, 72 h; at 28.5 µM unless noted. The method in brief: as §1
Experiment [3] in a line: qHTS profiling of the MIPE4 collection as inhibitors of Plasmodium falciparum (DD2) proliferation (Rep 2) (AID 743346). The following applies: P. falciparum Dd2 in erythrocytes, SYBR Green DNA, 72 h; at 28.5 µM unless noted. The essentials:
as §1

A short description of experiment [4]: qHTS profiling of the MIPE4 collection as inhibitors of Plasmodium falciparum (HB3) proliferation (AID 743347).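 Further: plate controls were DMSO vehicle wells for no effect and artemisinin wells for full effect.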 The following applies: P. falciparum HB3 in erythrocytes, SYBR Green DNA, 72 h; at 28.5 µM unless noted. The method in brief: as §1
A short description of experiment [5]: High-throughput drug toxicity screening in the BPDCN cell line Gen2.2 (AID 1224824).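 Further: cells exposed to compounds for 48 h before reading.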 The following applies: Gen2.2 BPDCN cells; at 45.8 µM (top of the series) unless noted. The essentials: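 Gen2.2 cells, 500 per well in phenol red-free RPMI with 10% FBS, exposed to compounds 48 h at 37 C, 5% CO2; viability by CellTiter-Glo luminescence. Percent activity scaled to DMSO (100%) and 9.2 uM bortezomib final (0%).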

Experiment [6] in a line: High-throughput drug toxicity screening in the BPDCN cell line Cal-1 (AID 1224825). The following applies: Cal-1 BPDCN cell viability, qHTS; at 45.8 µM (top of the series) unless noted. The essentials: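 CellTiter-Glo luminescence after 48 h compound exposure; percent activity scaled with DMSO as 100% and bortezomib (9.2 uM final) as 0%. Cal-1 cells seeded at 500/well in RPMI, 10% FBS, no phenol red.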
On the technique in general: qHTS replaces the single test concentration by a dilution series.

The nature of experiment [7]: qHTS assay for measurement of the activity of small molecule inhibitors on Zika virus induced Caspase-3 activity in human iPSC derived neural progenitor cells (hNPCs) (AID 1224857; active means well fitted curve in the direction sought with a large enough effect; an effect the other way counts as inactive or inconclusive; further: % of control where 0% means no effect; nearly all actives have a fitted effect of over 65% in size). The method in brief:
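Values are percent inhibition of virus-induced caspase-3/7 signal, scaled between uninfected cells and ZIKV-infected cells. Infection used 2 FFU/cell for 6 h after 1 h compound exposure.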

Experiment [8] in a line: qHTS assay for measurement of the activity of small molecule inhibitors on Zika virus induced Caspase-3 activity in human astrocytoma cells (AID 1224859; active means well fitted curve in the direction sought with a large enough effect; an effect the other way counts as inactive or inconclusive;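 further: plate controls were ZIKV-infected untreated cells for no effect and uninfected cells for full effect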). The method in brief:
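Compound added 1 h pre-infection; ZIKV 2 FFU/cell on SNB-19 cells, 6 h, 37 C/5% CO2. Caspase-Glo 3/7 luminescence; values as % inhibition of ZIKV-induced caspase activity.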

Experiment [9] in a line: qHTS Screen of the MIPE 4.0 Collection Against Ewings Sarcoma (RDES) (AID 1259252; active means well fitted curve in the direction sought with a large enough effect; an effect the other way counts as inactive or inconclusive; further: nearly all actives have a fitted effect of over 35% in size; further: potency means the concentration at half of the fitted maximal effect). The essentials:
(§2)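 Dose series incubated 48 h with cells in RPMI plus 5% FBS, glutamine and penicillin/streptomycin; cell viability then quantified via CellTiter-Glo.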

Experiment [10] can be described thus: Identifying Small Molecule Inhibitors of Pancreatic Cancer Stem Cells (SN12C, Adherent) (AID 1259358; active means well fitted curve in the direction sought with a large enough effect; an effect the other way counts as inactive or inconclusive;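 further: cell survival measured after 48 h of compound exposure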; further: potency means the concentration at half of the fitted maximal effect). The essentials: (§3)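 Endpoint: ATP-based luminescence, 48 h drug exposure. Bortezomib at 9.2 uM final as full-kill control; DMSO vehicle as negative control; activity normalized between vehicle and cell-free wells.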
Experiment [11] can be described thus: Identifying Small Molecule Inhibitors of Pancreatic Cancer Stem Cells (SN12C, Spheroid) (AID 1259360; active means well fitted curve in the direction sought with a large enough effect; an effect the other way counts as inactive or inconclusive; further: potency means the concentration at half of the fitted maximal effect;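 on viability (% of control): 100% = DMSO-treated cells and 0% = wells without cells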). The following applies: Potency: SN12C spheroid viability. The essentials: as §3
The nature of experiment [12]: qHTS Screen of the MIPE 4.0 Collection Against Ewings Sarcoma (TC32) (AID 1259256; active means well fitted curve in the direction sought with a large enough effect; an effect the other way counts as inactive or inconclusive; further: potency means the concentration at half of the fitted maximal effect; nearly all actives have a fitted effect of over 45% in size). The essentials: as §2
The nature of experiment [13]: qHTS profiling for inhibitors of Plasmodium falciparum (DD2) proliferation (AID 743323). The following applies: lower = more inhibition; at 28.7 µM (top of the series) unless noted. The essentials:
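SYBR Green fluorescence (ex 485, em 535 nm) of lysed cultures gives parasite DNA content; wells normalized to artemisinin (0.29 uM) and DMSO controls. Infected red cells: 0.3% parasitemia, 2.5% hematocrit, 72 h, 37 C.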

Experiment [14] in a line: Identifying Small Molecule Inhibitors of Pancreatic Cancer Stem Cells (Panc1, Spheroid) (AID 1259359; active means well fitted curve in the direction sought with a large enough effect; an effect the other way counts as inactive or inconclusive;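 further: compound exposure lasted 48 h before reading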). The essentials: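 After a 4 h attachment period, compounds were pinned into wells and cultures held 48 h under standard incubator conditions. Viability was then measured as CellTiter-Glo luminescence following 10 min at room temperature.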

In experiment [1], `Cc1ccc2c(c1)c1c(n2CCc2ccc(C)nc2)CCN(C)C1` gave a parasite growth, % of DMSO control of 113%. The parasite growth remaining, % of DMSO control (lower = more inhibition) in [2] came to 55.3%. For the same compound, the parasite growth, % of control (lower = inhibition) in experiment [3] was found to be 49.2%. Also, the growth, % of control in experiment [4] was 135%. The cell viability, % of control (lower = more cytotoxic) in experiment [5] is 163%. Besides, the viability (% of control) in [6] was found to be 90.5%. Further, the Potency entry in experiment [7], in experiment [8] and in experiment [9] was “inactive” each time.

With `CN[C@@H]1CN(c2ccc3c(=O)c(C(=O)O)cn(-c4nccs4)c3n2)C[C@@H]1OC`, the parasite growth, % of control (lower = inhibition) in experiment [3] is 8.12% [at 9.64 µM]. Moreover, the cell viability, % of control (lower = more cytotoxic) in experiment [5] was found to be 7.46% [at 23.2 µM]. In addition, the viability (% of control) in [6] turned out to be 3.44% [at 23.2 µM]. For the same compound, the Potency result in experiment [7] and in experiment [8] was “inactive” throughout. In addition, the Potency in [9] was 1.29 µM (active).

For `CC=C(C(=CC)c1ccc(O)cc1)c1ccc(O)cc1`, the parasite growth, % of DMSO control in experiment [1] stood at 61.7%. Moreover, in experiment [3], the parasite growth, % of control (lower = inhibition) amounted to 67.7%. Also, in [4], the growth, % of control was 70.1%. The cell viability, % of control (lower = more cytotoxic) in experiment [5] stood at 43.4%. Besides, the viability (% of control) in experiment [6] came to 26.7%. Besides, the Potency result in experiment [7] and in experiment [8] was “inactive” each time. Further, the Potency in experiment [9] was 20.9 µM (active).

As to `O=C(O)c1ccc(O)c2ncc(N3CCOCC3)cc12`, the parasite growth, % of DMSO control in experiment [1] was 15.1%. Further, the parasite growth, % of control (lower = inhibition) in experiment [3] was 16.8%. In experiment [4], this compound had a growth, % of control of 11%. In [5], the cell viability, % of control (lower = more cytotoxic) is 110%. Further, in experiment [6], the viability (% of control) stood at 100%. In addition, the Potency entry in [7], in [8], in experiment [10] and in experiment [11] was “inactive” in each case. In [9], the Potency is 26.4 µM (active).

The compound `CCOc1ccccc1N=Nc1c(C)[nH]n(-c2nc(-c3ccccc3)cs2)c1=O` had a parasite growth, % of DMSO control in [1] of 92.5%. The parasite growth remaining, % of DMSO control (lower = more inhibition) in [2] amounted to 102%. In addition, in [3], the parasite growth, % of control (lower = inhibition) was 82.1%. In addition, the cell viability, % of control (lower = more cytotoxic) in experiment [5] amounted to 97.4%. Further, the viability (% of control) in [6] came to 63.6%. Further, the Potency result in experiment [7] and in experiment [8] was “inactive” in each case. Besides, the Potency in [9] was 16.6 µM (active).

For the compound `CC(=O)N1CCN(c2ccc(OCc3nn(C)c(C)c3-c3cccc4c(CCCOc5cc(C)c(Cl)c(C)c5)c(C(=O)O)n(Cc5cccnc5)c34)cc2)CC1`, the parasite growth remaining, % of DMSO control (lower = more inhibition) in experiment [2] stood at 15.1%. The parasite growth, % of control (lower = inhibition) in [3] amounted to 13.7%. In experiment [4], the growth, % of control came to 6.27%. For the same compound, the cell viability, % of control (lower = more cytotoxic) in experiment [5] worked out at 7.74%. Moreover, the viability (% of control) in [6] stood at 2.47%. Moreover, the Potency result in [7] and in experiment [8] was “inactive” each time. For the same compound, the Potency in [9] and in experiment [12] was 20.9 µM (active) each time.

Regarding `COc1ccc(-c2cc(=O)c3c(O)cc(O[C@@H]4O[C@H](CO[C@@H]5O[C@@H](C)[C@H](O)[C@@H](O)[C@@H]5O)[C@@H](O)[C@H](O)[C@@H]4O)cc3o2)cc1O`, the parasite growth remaining, % of DMSO control (lower = more inhibition) in experiment [2] was found to be 28.6%. In experiment [3], the parasite growth, % of control (lower = inhibition) was determined as 33.2%. Besides, the growth, % of control in experiment [4] is 23.4%. The cell viability, % of control (lower = more cytotoxic) in experiment [5] turned out to be 93%. In [6], the viability (% of control) came to 111%. For the same compound, the Potency entry in experiment [7] and in [8] was “inactive” in each case. Besides, the values for the Potency in experiment [9] and in experiment [12] were 18.7 µM (active) and 26.4 µM (active), respectively.

In turn, `Fc1ccc(CNc2ncnc3ccc(F)cc23)cc1` came in with a parasite growth, % of DMSO control in experiment [1] of 300%. Further, in experiment [3], the parasite growth, % of control (lower = inhibition) was determined as 117%. The same compound had a growth, % of control in experiment [4] of 630%. Further, the cell viability, % of control (lower = more cytotoxic) in experiment [5] stood at 91.2%. Also, in experiment [6], the viability (% of control) worked out at 93.2%. In addition, the Potency result in [7] and in experiment [8] was “inactive” each time. Besides, in [9], the Potency was 13.2 µM (active).

In the case of `CCNC(=O)c1noc(-c2cc(C(C)C)c(O)cc2O)c1-c1ccc(CN2CCOCC2)cc1`, in [13], the activity, percent of control is 0.689%. The parasite growth, % of DMSO control in [1] came out at 5.56%. Further, the parasite growth remaining, % of DMSO control (lower = more inhibition) in experiment [2] amounted to 7.71%. Also, the parasite growth, % of control (lower = inhibition) in [3] came to 9.57%. Also, the growth, % of control in [4] worked out at 4.24%. In experiment [5], the cell viability, % of control (lower = more cytotoxic) came out at 14.2%. Also, the viability (% of control) in experiment [6] came to 7.68%. Further, the Potency result in [7], in experiment [8] and in [14] was “inactive” in each case. Moreover, the Potency in experiment [9] is 0.105 µM (active); in experiment [10], 0.0105 µM (active); in experiment [11], 0.0074 µM (active).
